# Source: PubChem
# Pf Dd2 inh: Plasmodium falciparum Dd2 growth inhibition | P. falciparum Dd2 growth, SYBR Green, 72 h | Potency, µM (doses to about 28.9 µM), for the others: at the top dose activity, negative = inhibition, hits mostly inhibitors | 4.3% of 120,000 active | AID 1347417; active = well fitted inhibition curve with a large enough effect;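 also: plate controls were DMSO vehicle for no effect and reference drug for full effect; nearly all actives have a fitted effect of over 65% in size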
#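 Infected erythrocytes (Dd2, 0.3% parasitemia, 2.5% hematocrit final) are added to compound in RPMI-1640/Albumax II medium, grown 72 h at 37C in low oxygen, then lysed with saponin/Triton-X containing SYBR Green and read by fluorescence.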
# Active calls of the source: *; i = inactive; [ ] = dose if it differs, or a comment. This excerpt belongs to a sample that is enriched for hits. Potency is read from the fitted curve at half-maximal effect.
SMILES,Pf Dd2 inh
CC(C)(C)c1ccc(-c2cc(C[C@H]3CNCC[C@H]3CC(=O)Nc3ccccc3)no2)cc1,-24.6%[44.1 µM]
O=C1CCN(S(=O)(=O)c2ccccc2)CCCN(C(=O)Cc2c[nH]c3ccccc23)CCN1,-28.0%
O=C(c1ccccc1F)N1CC(N(Cc2cccnc2)C(=O)Nc2ccccc2)C1,-26.0%
CCOc1ccc(CC(=O)NCCc2csc(-c3ccc(C)cc3)n2)cc1,10µM*
CC(C)Oc1cccc2c1c(NC(=O)C1CCOCC1)nn2C,-5.6%
Cc1cc(OCCn2cc(C(=O)c3ccco3)c3ccccc32)ccc1Cl,1.12µM*
CC(C)(C)CCN1CCCC(COc2ccccc2C(=O)NC2CC2)C1 (stereo not given),i
CN(C)c1ccc(C(=O)N2CCC3(CC2)c2nccn2-c2ccccc2CN3C)cc1,14.5%[5.79 µM]
c1ccc2c(c1)nc1n2[C@@H](CNCc2nccs2)COC1,4.4%[44.1 µM]
Cc1ccccc1C(=O)Nc1nnc(S(=O)(=O)N(C)Cc2ccccc2)s1,35.4%
CCc1ccc(-c2nc3c(c(SCc4ccccc4F)n2)Cc2c(CO)cnc(C)c2O3)cc1,-10.3%
Cc1ccc(-n2cccc2CC(=O)NC(C)(C)C)cc1,i
CC1CCN(Cc2c(O)ccc3c(=O)c(Oc4ccccc4Cl)c(C(F)(F)F)oc23)CC1,0.631µM*
CCC(C)NC(=O)C1(c2ccc(NC(C)=O)cc2)CCCCC1 (stereo not given),1.7%
CC(C)c1ccc(CN2CC(CNC(=O)c3cnn(C)c3)C3(C2)CN(c2ccccc2)C3)cc1 (stereo not given),i
Cc1[nH]nc2c1C(c1c(F)cccc1F)C(C#N)=C(N)O2 (stereo not given),-18.4%
O=C(Cc1ccccc1)N1[C@H]2CC[C@@H]1c1cnc(-c3ccccc3)nc1C2,i
Cc1cccc(N2CCN(c3nc4ccccc4c4nc(-c5ccccc5)nn34)CC2)c1C,22.9%
COc1ccc(-c2[nH]c3ccccc3c2SCCNC(=O)c2ccc(S(=O)(=O)N(C)C)cc2)cc1,7.94µM*
O=C(COc1ccccc1)NC1CCCN(c2cc(-c3ccc(F)cc3)[nH]n2)C1 (stereo not given),-32.6%
CCCCS(=O)(=O)N[C@H]1CN(Cc2c(C)noc2C)C[C@@H]1C(C)C,-16.8%
Cc1ccccc1CNC(=O)CCc1ccnc(N2CCOCC2)c1,-25.8%
CCCC(=O)Nc1ccc2c(c1)nc(CN1CCN(C(=O)OCC)CC1)n2C(C)C,-6.6%
COCCn1cnc2ccc(-c3cccc(C(F)(F)F)c3)nc2c1=O,-13.4%[44.1 µM]
Cc1ccc(-c2nc(CCNC(=O)c3ccc(C)c(C)c3)cs2)cc1,14.5%
SMILES,Pf Dd2 inh
COc1cc2c(cc1CCc1ccccc1)N(C(=O)CC(C)C)CC21CCN(C(C)=O)CC1,3.98µM*
Cc1ccc(-c2cc3c(=O)n(CCNC(=O)c4ccc(F)cc4)ccn3n2)c(C)c1,2.82µM*
CCN(CC)CCSc1nc2ccccc2c(=O)n1-c1ccc(Cl)cc1,7.94µM*
O=C(C1CCC1)N1CCNc2cnc(Nc3ccccc3)nc2C1,10.0%[44.1 µM]
CC(=O)N1Cc2ccccc2CC2(CCN(C)CC2)C1,-20.8%[44.1 µM]
c1ccc(Cn2ccnc2C2CCN(c3ncnc4ccsc34)CC2)nc1,-1.8%
CCN(CC)S(=O)(=O)c1ccc(C(=O)NCCSc2c(-c3ccccc3)[nH]c3ccccc23)cc1,11.2µM*
CCCCN(C)CCNC(=O)c1cc(-c2cccnc2)nc2ccc(S(=O)(=O)N3CCC(C)CC3)cc12,5.01µM*
c1cncc(C2=NOC3(CCN(C4CCCCC4)CC3)C2)c1,21.3%[44.1 µM]
O=C1Cc2c(-c3ccccc3)n[nH]c2CN1CCOc1ccccc1,-21.4%[44.1 µM]
CCN1c2cc(C(=O)NC3CCCC3)ccc2C(=O)N2CCCCCC21 (stereo not given),i
Cc1nn(C(=O)CCCC(=O)N2CCC(c3nc(C4CCOCC4)no3)CC2)c2ccccc12,i
CCc1ccc(CN2CCC3(CC2)CN(C(C)=O)CC3COC)cc1 (stereo not given),-7.3%
O=C(Cc1c[nH]c2ncc(-c3cccnc3)cc12)NC1CC1,i
CCOC(=O)CSc1nc2c([nH]c3ccccc32)c(=O)n1-c1ccc(OC)cc1,-2.7%
c1cncc(Nc2cc3c(cn2)CN(CC2CCOCC2)CCN3)c1,-13.2%[44.1 µM]
CCOCC(=O)N1CCC(N2C[C@H](O)C[C@H]2C(=O)NCc2cccc(OC)c2)CC1,5.3%
CCC(CC)NC(=O)C1CCN(C(=O)c2ncn3c2COC(c2ccc(F)cc2)C3)CC1 (stereo not given),-22.5%
CCC1(N2CCN(C(=O)c3cc(Cl)ccc3OC)CC2)CCN(S(C)(=O)=O)C1 (stereo not given),-7.7%
Fc1ccccc1CN1CCNc2cc(Nc3ccccc3)ncc2C1,-28.3%[44.1 µM]
Cc1ccc(CNC(=O)N2CCC(N3C(=O)C4(CCCCC4)C3c3ccncc3)CC2)cc1 (stereo not given),11.2µM*
Cn1nc(-c2cccs2)cc1[C@H]1CN2CC[C@H]1C[C@@H]2COC(=O)Nc1cccc(C(F)(F)F)c1,-7.9%
Cc1ccc2nc(-c3cccc(NC(=O)CSc4ccc(Cl)cc4)c3)oc2c1,11.2µM*
COc1ccc(CN2CCNc3cc(Nc4ccccc4)ncc3C2)cc1O,i
